The panel holds about 79,000 compounds, 15% with a hit somewhere; the sample as a whole holds those more often. The source made the active and inactive calls. Rule as the data show it: active = growth inhibition above about 70%; inactive = the rest. Where a SMILES comes first, the peptide text is derived from it. The star is where a group is joined. Cbz = O=C(OCc1ccccc1)*; OBn = c1ccc(CO*)cc1
What was measured:
[1] = NCI Yeast Anticancer Drug Screen. Data for the rad50 strain (AID 155);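 also: 0% = growth of vehicle-only cultures of the same strain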; settings: S. cerevisiae rad50 strain growth inhibition, stronger effect = higher value; at 50.0 µM unless noted
How it was run: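 Readout: growth inhibition relative to vehicle-treated cultures. Compound exposure was carried out in a genetically defined yeast strain deficient in DNA damage repair.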

[2] = NCI Yeast Anticancer Drug Screen. Data for the mec2-1 strain (AID 157); settings: S. cerevisiae mec2-1 strain, stronger effect = higher value; at 50.0 µM unless noted
How it was run: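 Vehicle-treated cultures served as reference for growth inhibition of compound-exposed mec2-1 yeast.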

[3] = NCI Yeast Anticancer Drug Screen. Data for the sgs1 mgt1 strain (AID 161);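 also: 0% = growth of cultures given vehicle only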; settings: S. cerevisiae sgs1 mgt1 strain, stronger effect = higher value; at 50.0 µM unless noted
How it was run: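 Inhibition of yeast growth, normalised to vehicle-treated controls, is reported for a strain bearing genetic alterations in DNA damage repair.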

[4] = NCI Yeast Anticancer Drug Screen. Data for the cln2 rad14 strain (AID 165);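 also: 0% = growth equal to vehicle treated cultures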; settings: S. cerevisiae cln2 rad14 strain, stronger effect = higher value; at 50.0 µM unless noted
How it was run: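 Each compound was tested on cln2 rad14 yeast. Inhibition of growth was calculated against vehicle-exposed controls.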

[5] = NCI Yeast Anticancer Drug Screen. Data for the bub3 strain (AID 167); settings: S. cerevisiae bub3 mutant strain, stronger effect = higher value; at 50.0 µM unless noted
How it was run: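 Readout: yeast growth inhibition, expressed relative to vehicle-only wells. The test organism is a mutant strain from a panel with lesions in DNA repair or checkpoint genes.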

[6] = NCI Yeast Anticancer Drug Screen. Data for the mlh1 rad18 strain (AID 175); settings: S. cerevisiae mlh1 rad18 strain growth inhibition, stronger effect = higher value; at 50.0 µM unless noted
How it was run: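 Vehicle-treated cultures served as the reference for growth inhibition in a yeast strain carrying DNA damage repair alterations exposed to each compound.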

Measured: growth inhibition

ClN(Cl)c1nc(-c2ccccc2)nc(N(Cl)Cl)n1
inactive: [1] 18.1% | [2] 29.6% | [3] 34.9% | [4] -38.1% | [5] 32.5% | [6] 31.5%

O=C(O)c1cc([N+](=O)[O-])cc2c(=O)c3cnccc3[nH]c12
inactive: [1] -23.6% | [2] -0.35% | [3] -1.95% | [4] -25.6% | [5] -8.5% | [6] -9.7%

Nc1ccc2c(c1)C(=O)c1cc(Cl)cc(Cl)c1-2
inactive: [1] 0% | [2] -4.75% | [3] -0.5% | [4] -44% | [5] 7.05% | [6] 2.25%

CCCCCCCCCCCCCCCC(=O)c1ccccc1
inactive: [1] 33.2% | [2] 27.2% | [3] 28.4% | [4] 52.6% | [5] 21.1% | [6] 42.5%

C/C(=N\Nc1nc2ccccc2s1)c1ccc2c(c1)Sc1ccccc1O2
inactive: [1] 42.9% | [2] 7.7% | [3] 11.9% | [4] 21.8% | [5] -1.8% | [6] 15.9%

N#CC(c1ccccc1)c1ccc2ccccc2n1 (stereo not given)
inactive: [1] 23.6% | [2] 7.4% | [3] 10.8% | [4] 2.6% | [5] 33.5% | [6] -0.9%

CN(C)N=Nc1ccc(S(C)(=O)=O)cc1
inactive: [1] 4.9% | [2] 0.6% | [3] 1.5% | [4] -22.1% | [5] 10.1% | [6] 8.1%

CCOC(=O)c1ccc(NC(=S)Nc2ncccc2C)cc1
inactive: [1] 15.8% | [2] 11.4% | [3] 42.5% | [4] -3.3% | [5] 34.3% | [6] 21.2%

Nn1c(-c2cccc(Cl)c2)nc2ccccc2c1=O
inactive: [1] -18.6% | [2] 5.45% | [3] 13% | [4] 25.7% | [5] 17.9% | [6] 36.8%

CCCOC(=O)c1cccnc1
inactive: [1] -13.2% | [2] -29.6% | [3] -14.7% | [4] 0.7% | [5] -6.75% | [6] -8.65%

CCc1ccc(NC(=O)c2ccc(Cl)cc2Cl)cc1
inactive: [1] 4.9% | [2] 34.5% | [3] 7.7% | [4] 2.95% | [5] 11.8% | [6] 0.95%

CCCCC1=C(c2ccccc2)/C(=N/Nc2ccc([N+](=O)[O-])cc2[N+](=O)[O-])c2ccccc21
inactive: [1] 12.7% | [2] -1.45% | [3] 5.65% | [4] -2.85% | [5] 1.2% | [6] 9%

O=C(/C=C/c1ccccc1)CSc1ncn[nH]1
inactive: [1] 10.1% | [2] 5.4% | [3] 8.7% | [4] 4.75% | [5] 19.4% | [6] -7.4%

COc1ccc(C(c2cc3c(cc2O)OCO3)N2CCN(C(c3ccc(OC)c(OC)c3)c3cc4c(cc3O)OCO4)CC2)cc1OC (stereo not given)
inactive: [1] -3% | [2] 1.05% | [3] 1.6% | [4] 17.4% | [5] 2.2% | [6] -17.1%

CC/C(CC(=O)CCC(=O)Nc1ccc(C)c(C)c1)=N\NC(=O)c1cc2ccccc2cc1O
inactive: [1] 45.2% | [2] 22.9% | [3] -13.4% | [4] -5.2% | [5] 44.6% | [6] 34.4%

O=C(CC1CCCCC1)OCCOCCO
inactive: [1] -7.9% | [2] -5.7% | [3] -27.6% | [4] 3.35% | [5] -2.85% | [6] -3.5%

C#CC1(O)C2CCc3cc(OC)ccc3C2CCC1(C)C(=O)OC (stereo not given)
inactive: [1] 10.8% | [2] -0.2% | [3] 4.05% | [4] 6.85% | [5] -11.9% | [6] -11.6%

COC(=O)c1nnn(-c2ccc(Cl)cc2C)c1C(=O)c1ccc(OC)cc1
inactive: [1] -33.4% | [2] 0.95% | [3] -11.8% | [4] -2.45% | [5] -9.1% | [6] -20.2%

Cc1cc(-c2cccc3ccccc23)[n+]([O-])cc1C
inactive: [1] 15.6% | [2] 1.15% | [3] 17.2% | [4] -16.3% | [5] -24.1% | [6] 11.8%

O=C(NCCOC(=O)OCCNC(=O)NC1CCCCC1)NC1CCCCC1
inactive: [1] -12.8% | [2] -30% | [3] 0.9% | [4] 4.1% | [5] 4.1% | [6] -13.5%

O=C(NCCNC(=O)C(Br)(Br)Br)C(Br)(Br)Br
active: [1] 82.3% | [6] 72.8%
inactive: [2] 53.5% | [3] 58% | [4] 44.7% | [5] 69.5%

CCS(=O)(=O)C(CCCl)S(=O)(=O)CC
inactive: [1] 2.45% | [2] 0.9% | [3] 16.4% | [4] 8.55% | [5] 17.4% | [6] 13.9%

COC(=O)C(Cc1ccc(O)cc1)NC(=O)C(CC(=O)OCc1ccccc1)NC(=O)OCc1ccccc1 (stereo not given) (Cbz-Asp(OBn)-Tyr-OMe; configuration not given here)
inactive: [1] -11.3% | [2] -5.95% | [3] -0.7% | [4] -3.45% | [5] -21.4% | [6] 0.55%

O=C(Nc1ccc(Cl)cc1)C(Cl)C(Cl)c1ccc(Cl)cc1 (stereo not given)
inactive: [1] -15.6% | [2] -6.3% | [3] -7.65% | [4] -22.4% | [5] 9.05% | [6] -23.1%

CSc1nc2c([nH]1)c(=O)n(C)c(=S)n2C
inactive: [1] 4.95% | [2] 6.05% | [3] -0.85% | [4] 12.1% | [5] 0.4% | [6] -4.25%

CN(C)C(C)(CO)CO
inactive: [1] 17.4% | [2] -6.55% | [3] 0.65% | [4] 6.45% | [5] 9.2% | [6] 0.55%

CCOC(=O)C1(C#N)C(C#N)(C#N)C1(CC)CC (stereo not given)
inactive: [1] -11.2% | [2] 19.6% | [3] -1.55% | [4] 10.3% | [5] -6.4% | [6] -20.8%

CC1=NN(C(=O)c2ccc(Cl)cc2)C(=O)/C1=C/c1cccc([N+](=O)[O-])c1
inactive: [1] -16.7% | [2] -26.2% | [3] -44.9% | [4] -10.6% | [5] -15.9% | [6] -28.4%

COc1cc(CCC(NC(C)=O)c2cccc(O)c(=O)c2)cc(OC)c1OC (stereo not given)
inactive: [1] -10.2% | [2] -4.6% | [3] 17.2% | [4] -33.5% | [5] -3.35% | [6] 8.1%

O=C(NNC(=O)c1ccc(Cl)c(Cl)c1)c1ccccc1
inactive: [1] -13.8% | [2] 3.1% | [3] -6.05% | [4] -7.95% | [5] 2.75% | [6] -15.9%

Cn1ccnc1C(O)(c1nccn1C)c1nccn1C
inactive: [1] -5.75% | [2] -2.55% | [3] 2.15% | [4] 19.1% | [5] -8.35% | [6] 16.2%

CCC(C(=O)O)C(=O)O.[NH2-].[NH2-].[Pt+2]
inactive: [1] 11.8% | [2] -6.6% | [3] -11.1% | [4] 14.1% | [5] -9.55% | [6] 2.4%

CC(C)N(C(C)C)S(=O)(=O)c1ccccc1C(O)(c1ccccc1)c1ccccc1
inactive: [1] 47.5% | [2] -1.15% | [3] 39.4% | [4] -7.35% | [5] -0.95% | [6] 5.9%

O=C(Cc1ccccc1)NCCCN(CCCCN(CCCNC(=O)Cc1ccccc1)C(=O)OCc1ccccc1)C(=O)OCc1ccccc1
inactive: [1] -11.9% | [2] -11.6% | [3] -2.7% | [4] -7.4% | [5] -0.85% | [6] -27.6%

O=C(CCC(=O)Nc1ccc(Cl)c(Cl)c1)Cc1nc2ccccc2o1
inactive: [1] -8.25% | [2] -24.4% | [3] -11.2% | [4] 18.6% | [5] -13.7% | [6] 1.1%

CCCCOC(=O)COc1c(Cl)ccc(Cl)c1Cl
inactive: [1] 6.95% | [2] -0.75% | [3] 7% | [4] -3.5% | [5] 11.3% | [6] 6.7%

O=C1C=C(Nc2ccccc2)C(=O)C=C1Nc1ccccc1
inactive: [1] -2.3% | [2] 1.65% | [3] 10% | [4] -42.2% | [5] 4.15% | [6] -6%

CNS(=O)(=O)c1ccc(C)c(C)c1
inactive: [1] -0.5% | [2] -13.9% | [3] 4.4% | [4] -10.7% | [5] 23.1% | [6] 12.7%

O=C1c2ccccc2S(=O)(=O)c2c1cccc2[N+](=O)[O-]
inactive: [1] 14.1% | [2] -15.4% | [3] 3.6% | [4] 5.3% | [5] -4.7% | [6] 15.7%

CNc1cc(C(C)C)ccc1C
inactive: [1] 4.1% | [2] 8.75% | [3] 10.7% | [4] 0.85% | [5] 17.1% | [6] 3.25%

Reference: PubChem BioAssay (NCI)
